KB-3-1 cytotox – kills parental KB-3-1 adenocarcinoma cells; 400,000 compounds, 1.4% hits; Potency, µM (titrated, usually from 46.1 µM), actives largely listed as cytotoxic; KB-3-1 viability, CellTiter-Glo ATP luminescence, 72 h; further: on the % scale 0 is the no-effect control and ±100 the full control effect; nearly all actives have a fitted effect of over 60% in size
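Using CellTiter-Glo luminescence, growth of non-resistant KB-3-1 adenocarcinoma cells is assessed 72 h after pin-tool compound addition at 37 °C. Normalized responses across the concentration series yield fitted curves.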
HT1080-NT tox – kills 2HG-producing HT-1080-NT fibrosarcoma cells; AID 686970; 360,000 compounds, 1.6% hits; HT-1080-NT fibrosarcoma viability, CellTiter-Glo ATP luminescence, 48 h; Potency, µM (highest dose often 46.1 µM), inactives show at the top dose activity, negative = less viability, usual class: cytotoxic;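 further: NT is the 2HG producing partner of a matched IDH1 knockdown line; 0% = DMSO-treated cells and -100% = media-only wells without cells; nearly all actives have a fitted effect of over 55% in size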
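Fibrosarcoma NT cells, 750 per well in 5% FBS RPMI, were exposed to compound for 48 hours. Viability: CellTiter-Glo luminescence.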
SW480 rerep – induces DNA re-replication in SW480 colon adenocarcinoma cells; AID 624297; SW480 DNA re-replication, Hoechst DNA content imaging, 48 h; Potency, µM (top dose mostly 46.1 µM), inactives show top-dose re-replication activation, most hits filed as activators; 340,000 compounds, 1.8% hits; further: % of control where 0% means no effect; nearly all actives have a fitted effect of over 55% in size
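Treated cells incubate 48 hr (37 C, 5% CO2), are stained 40 min with Hoechst, and nuclear fluorescence is enumerated; a rise in nuclei with high DNA signal marks re-replication.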
KB-V1 MDR tox – kills drug-selected multidrug resistant KB-V1 cells | AID 1347076 | Potency, µM (series often up to 46.1 µM), most hits filed as cytotoxic | KB-V1 MDR cells viability, CellTiter-Glo, 72 h | 400,000 compounds, 3.4% hits; further: on the % scale 0 is the no-effect control and ±100 the full control effect; nearly all actives have a fitted effect of over 60% in size
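KB-V1, DMEM (no phenol red) + 10% FBS; cpd pin-transferred, titration series; 72 h, 37 degrees C; CellTiter-Glo, luminescence. Data normalized, curve-fit.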
MCF10A rerep – DNA re-replication induction in MCF 10a cells; MCF 10A DNA re-replication, Hoechst nuclear intensity, 48 h; Potency, µM (doses to about 46.1 µM), inactives show at the highest dose activity, positive = re-replication, hits mostly activators; 350,000 compounds, 2.9% hits; further: % of control where 0% means no effect; nearly all actives have a fitted effect of over 50% in size
HT1080 IDH1KD tx – HT-1080 IDH1 knockdown cell toxicity (counter line) | AID 686971 | Potency, µM (series often up to 46.1 µM), for inactives: top-dose activity, negative = toxicity, usual class: cytotoxic | 360,000 compounds, 2% hits | HT-1080 IDH1 knockdown viability, ATP luminescence, 48 h;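 further: 0% = DMSO wells and -100% = cell-free medium wells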
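CellTiter-Glo luminescence after 48 h compound exposure at 37 degrees C of IDH1-knockdown HT-1080 cells in 5% FBS RPMI. %Activity scaled between DMSO wells and cell-free media wells, with curves fitted and assigned curve classes.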
The depositor's hits bear a star; i = inactive; ? = inconclusive; nt = no result given. An excerpt weighted towards active compounds, which were near 8% of everything screened. The call rests on the fitted dose curve; in most records, active means well fitted curve in the direction sought with a large enough effect; inconclusive means small, poorly fitted or top-dose-only effect, or another doubt; inactive means no such curve, though single readings can be large; an effect the other way counts as inactive or inconclusive. Potency means the concentration at half of the fitted maximal effect.

SMILES | KB-3-1 cytotox | HT1080-NT tox | SW480 rerep | KB-V1 MDR tox | MCF10A rerep | HT1080 IDH1KD tx
CC(C(=O)Nc1cccc(C#N)c1)n1nc(-c2ccccc2)c2c(c1=O)CCCC2 (stereo not given) | ? | nt | nt | i | nt | nt
COc1ccc(-c2noc(C3CCCN(C(=O)c4c(F)cccc4F)C3)n2)cc1OC (stereo not given) | i | 3% | 0% | i | -1% | 3%
Cc1cc(C)c2nc(N3C(=O)C(O)=C(C(=O)c4ccco4)C3c3cccc(O)c3)sc2c1 (stereo not given) | i | -1% | 1% | ? | 21µM* | 4%
COc1cccc(NC(=O)CN(C)C(=O)c2ccc3ccccc3c2)c1 | i | 4% | -3% | 21µM* | -3% | -4%
CC(=O)c1cccc(OCc2cc(C(=O)N(C)Cc3nccs3)no2)c1 | i | 10% | nt | i | nt | 2%
O=C(c1ccccc1C(=O)N1CCN(c2ccc(F)cc2)CC1)N1CCN(c2ccc(F)cc2)CC1 | i | -7% | 4% | 9.2µM* | -15% | -11%
O=c1c2cn[nH]c2nc(SCc2ccc3c(c2)OCCO3)n1-c1ccccc1 | ? | ? | ? | ? | 25% | 21µM*
CCCCn1nnnc1NCc1cc(OC)c(OC)cc1OC | i | 4% | -1% | 26µM* | 0% | -3%
CC(=O)Nc1ccc(C=NNc2ccc([N+](=O)[O-])cn2)cc1 | i | 6% | 0% | i | 10% | -10%
CC(=O)[C@H]1CC[C@@H](c2ccccc2)N(S(=O)(=O)c2ccc(C)cc2)C1 | i | 5% | nt | ? | nt | -2%
COc1cccc(CNC(=O)Cn2c(SCC(=O)Nc3ccc(F)cc3)nc3ccccc32)c1 | i | nt | nt | i | nt | nt
O=C(COc1ccc(Br)cc1Br)Nc1ccc(S(=O)(=O)Nc2ncccn2)cc1 | i | nt | nt | ? | nt | nt
COc1ccc(-c2noc(-c3ccc(NCc4ccc(C)cc4)c([N+](=O)[O-])c3)n2)cc1OC | i | nt | nt | i | nt | nt
CC1=C(C(=O)Nc2cccc(C(F)(F)F)c2)C2(CCN(C(C)C)CC2)OC1=O | i | nt | nt | i | nt | nt
O=C1NC(Cc2ccccc2)c2nc3cc(F)ccc3c(=O)n2-c2cc3ccccc3cc21 (stereo not given) | ? | ? | nt | ? | nt | 16µM*
Cc1ccccc1N1CCN(S(=O)(=O)c2nnc(NC(=O)c3ccc(C(C)C)cc3)s2)CC1 | i | nt | nt | i | nt | nt
CCOc1ccc(Cl)cc1S(=O)(=O)N1CCN(c2ccc(C)c(C)c2)CC1 | i | 3% | ? | 15µM* | 8% | -7%
CCOC(=O)C1CCN(C(=O)Cn2ncc3c([nH]c4ccc(C)cc43)c2=O)CC1 | i | nt | nt | i | nt | nt
CCC(=O)c1ccc(OCC(=O)N(CC)CC(=O)Nc2ccccc2OC)cc1 | i | -1% | -8% | 16µM* | -6% | 11%
CCOC(=O)N1CCN(C(=O)CCc2ccc(S(=O)(=O)NCCc3ccccc3)cc2)CC1 | i | -8% | -8% | 16µM* | 1% | -18%
COC(=O)C12OCC34C(CC5C(C)=C(O)C(=O)CC5(C)C3C(O)C1O)OC(=O)C(OC(=O)C=C(C)C)C24 (stereo not given) | 0.21µM* | -26% | ? | 7.3µM* | ? | 0.037µM*
O=C(Cc1ccc(NC(=O)N2CCCCc3ccccc32)cc1)NCc1ccccc1Br | i | nt | nt | i | nt | nt
CC(=O)Nc1nc2ccc(S(=O)(=O)N3CCCC3)cc2s1 | i | 5% | 15% | i | 1% | 9%
Cc1ccc(S(=O)(=O)N2CCC(=O)N(C(COCc3ccc(C(F)(F)F)cc3)Cc3ccccc3)CC2)cc1 (stereo not given) | i | 3% | 25% | i | 3.7µM* | -2%
CCC[C@@H](CN1CCC[C@H]1CN1C(N)=NC[C@@H]1Cc1ccccc1)N1C[C@@H](Cc2ccccc2)N(CCCC2CCCC2)C1=N | i | 5% | -8% | i | -11% | 9%
CCOC(=O)c1cnc(-n2nc(C)cc2C)nc1NCc1ccccc1 | ? | 1% | ? | 0.92µM* | 21µM* | -3%

Compound activity: PubChem BioAssay, National Center for Advancing Translational Sciences (NCATS)
